Assay results: PubChem BioAssay (Tox21)
Results filed as inconclusive are left out. A call without a number means that no potency is given here. Calls of active or inactive are those of the source. The call rests on the fitted dose curve.

Molecular target: Acetylcholinesterase (Homo sapiens) (UniProt P22303)
Assay: Acetylcholinesterase (AChE) small molecule antagonists: colormetric cell-based qHTS assay (AID 1347395); further: nearly all actives have a fitted effect of over 30% in size
Conditions: SH-SY5Y cells AChE activity, colorimetric (Ellman); series mostly up to 115 µM
Outline: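 Cells (SH-SY5Y, 2,000 per well) are seeded and left overnight at 37 C. Compound is added for 30 min, then DTNB and acetylthiocholine for a further 90 min at 37 C before absorbance-based thiocholine detection.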

Sequence of Acetylcholinesterase (Homo sapiens) (P22303 whole entry, looked up): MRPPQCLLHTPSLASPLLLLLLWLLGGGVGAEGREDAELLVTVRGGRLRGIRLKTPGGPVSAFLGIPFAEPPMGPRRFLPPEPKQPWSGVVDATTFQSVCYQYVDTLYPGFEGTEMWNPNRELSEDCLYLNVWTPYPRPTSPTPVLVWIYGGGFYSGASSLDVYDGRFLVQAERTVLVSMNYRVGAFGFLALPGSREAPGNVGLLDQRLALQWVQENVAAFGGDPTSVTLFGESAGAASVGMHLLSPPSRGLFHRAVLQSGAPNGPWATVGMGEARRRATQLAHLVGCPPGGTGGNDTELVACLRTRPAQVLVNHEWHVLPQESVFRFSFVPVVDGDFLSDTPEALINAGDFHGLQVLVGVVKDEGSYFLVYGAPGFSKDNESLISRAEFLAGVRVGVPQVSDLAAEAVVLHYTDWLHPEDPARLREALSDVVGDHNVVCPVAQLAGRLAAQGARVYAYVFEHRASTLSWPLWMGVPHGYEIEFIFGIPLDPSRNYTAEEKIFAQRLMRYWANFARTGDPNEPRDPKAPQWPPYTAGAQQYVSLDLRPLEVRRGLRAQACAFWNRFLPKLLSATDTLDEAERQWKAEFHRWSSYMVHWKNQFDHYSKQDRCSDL

With `CC(=O)c1ccccc1[N+](=O)[O-]` as the molecule, how does the Potency read?
The Potency was “inactive”.

How did the Potency turn out when `Cc1ccc(C(C)(C)C)c(O)c1` was run?
Its Potency is “inactive”.

`C=C(C)C(=O)OCCNC(C)(C)C` was tested. Which Potency did it give?
The Potency was “inactive”.

How did the Potency turn out when `COc1cc(C=O)ccc1OC(=O)C(C)C` was run?
The Potency was “inactive”.

For `Oc1cccc(O)c1`, which Potency is on record?
The Potency was “inactive”.

For `C[C@@H]1NC(=O)[C@@H](N)CNC(=O)[C@H](C2CCNC(N)=N2)NC(=O)/C(=C/NC(N)=O)NC(=O)[C@H](CNC(=O)C[C@@H](N)CCCN)NC1=O` (stereo not given in full), which activity, negative = inhibition is on record?
Its activity, negative = inhibition is -1.67% [at 0.435 µM] (inactive).

Which Potency does the source give for `Cl[Si](Cl)(c1ccccc1)c1ccccc1` here?
Its Potency is “inactive”.

Which Potency does the source give for `CCCCC(CC)C(=O)OCCOCCOCCOCCOC(=O)C(CC)CCCC` (stereo not given) here?
Its Potency is “inactive”.

For `N[C@@H](Cc1cc(I)c(Oc2ccc(O)c(I)c2)c(I)c1)C(=O)O`, which Potency is on record?
The Potency was “inactive”.

`CC1=C(O)C(=O)CO1` was tested. Which Potency did it give?
Its Potency is “inactive”.

`OCCNCCO` was tested. Which Potency did it give?
The Potency was “inactive”.

Which Potency does the source give for `C[C@@H](N)C(=O)O` here?
The Potency was “inactive”.

With `O=C(O)c1cccc(Oc2ccccc2)c1` as the molecule, how does the Potency read?
Its Potency is “inactive”.

For `C=C(C)C(=O)OCCCCCCCCCCCCCCCCCC`, which activity, negative = inhibition is on record?
Its activity, negative = inhibition is 0.231% [at 23.6 µM] (inactive).

How did the Potency turn out when `N#Cc1ccc(C(=O)O)cc1` was run?
Its Potency is “inactive”.

For `CCOCCO`, which Potency is on record?
The Potency was “inactive”.

`OCCOCC#CCOCCO` was tested. Which Potency did it give?
Its Potency is “inactive”.

For `C/C=C(/C(=C/C)c1ccc(O)cc1)c1ccc(O)cc1`, which Potency is on record?
Its Potency is “inactive”.

For `CCCCCCCC/C=C\CCCCCCCC(=O)O`, which Potency is on record?
The Potency was “inactive”.

`COc1ccc(-c2cc(C(F)F)nn2-c2ccc(S(N)(=O)=O)cc2)cc1F` was tested. Which Potency did it give?
Its Potency is “inactive”.

For `O=C(Oc1ccccc1)c1ccccc1O`, which Potency is on record?
The Potency was “inactive”.

Which Potency does the source give for `O=Cc1cc2ccccc2o1` here?
The Potency was “inactive”.

How did the Potency turn out when `COC(=O)c1ccccc1C` was run?
Its Potency is “inactive”.

How did the Potency turn out when `Cc1ccc(O)c2ncccc12` was run?
The Potency was “inactive”.

How did the Potency turn out when `C=C(CC)C(=O)c1ccc(OCC(=O)O)c(Cl)c1Cl` was run?
The Potency was “inactive”.
